Measurements published in PubChem BioAssay (NCI).
About 83,000 compounds went through this panel and 20% of them were active in at least one assay; those are over-represented in the sample as a whole.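 Plates (96-well) were seeded with cells, treated with compound at one concentration, and incubated for 48 hours before percent growth was determined.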 The source made the active and inactive calls. Rule for the calls: active = growth percent below 10; inactive = the rest.

Tested on: BT-549 breast
Assay: NCI-60 one-dose screen, 48 h (100 = growth as untreated, 0 = no growth, -100 = all killed)
Conditions: 10 µM

Row | SMILES | growth
1 | COc1ccc(-c2nn(-c3cccc(Cl)c3)cc2-c2cc(-c3ccccc3)[nH]c(=O)c2C#N)cc1 | 3.07% (active)
2 | CC(C)(C)OC(=O)N1CCc2c(sc3ncnc(N/N=C/c4ccccc4Br)c23)C1 | 92.3% (inactive)
3 | COc1ccc(-c2nn(-c3cccc(Cl)c3)cc2-c2nc(N)[nH]c(=O)c2C#N)cc1 | 64% (inactive)
4 | COc1ccc(-c2cc(-c3ccc(Cl)cc3)nc(SCCCC(=O)NO)n2)cc1 | 26.1% (inactive)
5 | COc1ccc(-c2nn(-c3cccc(Cl)c3)cc2-c2c(C#N)c(=O)n3[nH]c(-c4ccccc4)nc3c2C#N)cc1 | 84.4% (inactive)
6 | Cc1ccc(-n2c(C)nn3c(=O)c4c5c(sc4nc23)CN(C)CC5)cc1 | 97.6% (inactive)
7 | CCn1c(CSc2nc3ccccc3c(=O)n2CCc2ccccc2)n[nH]c1=S | 72.3% (inactive)
8 | COc1cc2cc(Oc3ccc(NC(=O)Nc4ccc(Cl)c(Cl)c4)cc3)c(C)nc2cc1OC | 28.1% (inactive)
9 | CCOC(=O)c1sc2ncnc(Nc3ccc4c(cnn4C(=O)Nc4ccc(C)c(Cl)c4)c3)c2c1C | 102% (inactive)
10 | CN1CCc2c(sc3nc4n(-c5ccc(Cl)cc5)c(=O)[nH]n4c(=O)c23)C1 | 94% (inactive)
11 | COc1cc2c3c(n(C4CCN(C)CC4)c(=O)c2cc1OC)-c1cc2c(cc1C3=O)OCO2 | 59.7% (inactive)
12 | CCOC(=O)CSc1nc(-c2cc(OC)ccc2OC)cc(-c2ccc(OC)cc2)c1C#N | 86% (inactive)
13 | CC(C)N(CCOc1ccc(-c2nc3sccn3c2-c2ccnc(S(C)(=O)=O)n2)cc1)C(C)C | 90.8% (inactive)
14 | N#Cc1ccc(C(=O)CSc2nccc(Nc3ccc(C(=O)O)cc3)n2)cc1 | 103% (inactive)
15 | O=C(CNc1nnc(-c2cccnc2SCc2ccccc2)s1)Nc1nc(Cl)cc(Cl)n1 | 100% (inactive)
16 | COC(=O)C1OC1c1cc([N+](=O)[O-])ccc1OC (stereo not drawn) | 107% (inactive)
17 | N#Cc1c(-c2ccc(Cl)cc2)cc(-c2cc(O)ccc2O)nc1N | 22.6% (inactive)
18 | COC(=O)c1c[nH]c2cc(OC(C)C)c(OC(C)C)cc2c1=O | 112% (inactive)
19 | C=C/C(C)=C/C[C@]1(C)[C@H](C)[C@@H](OC(=O)CCC)[C@H](O)[C@@]23C(=C[C@H](OC)C[C@@H]12)[C@@H](OC(=O)CCC)O[C@H]3OC(C)=O | -48.3% (active)
20 | O=C(Nc1cc([N+](=O)[O-])c2[nH]c(=O)c3ccccc3c2c1)C(F)(F)F | 86.5% (inactive)
21 | Nc1nc(Cl)nc2c1ncn2C1O[C@H](CO)[C@@H](O)[C@@H]1F (stereo partly drawn) | 20.4% (inactive)
22 | C#CC(C)(O)[C@@H]1C[C@H](CC(=O)O)C1(C)C (stereo partly drawn) | 104% (inactive)
23 | COc1ccc(-c2nn(-c3cccc(Cl)c3)cc2/C=C2\NC(=S)N(c3ccc(Cl)cc3)C2=O)cc1 | -13% (active)
24 | COc1ccc2c(c1)OC(N)=C(C#N)C2c1cc(OC)c(OC)c(OC)c1 (stereo not drawn) | 5.64% (active)
25 | IC(I)I | 103% (inactive)

Tested on: MDA-MB-435 melanoma
Assay: as above
Conditions: 10 µM

Row | SMILES | growth
26 | C=CCN(CC=C)C(=O)[C@H](CC)[C@@H]1CC[C@@H](C)[C@@H]([C@H](C)[C@@H](O)[C@@H](C)C(=O)[C@H](CC)C2O[C@]3(C=C[C@@H](O)[C@]4(CC[C@@](C)([C@H]5CC[C@](O)(CC)[C@H](C)O5)O4)O3)[C@H](C)C[C@@H]2C)O1 (stereo partly drawn) | 6% (active)
27 | O=C1CCn2c1c(O)c1ccccc1c2=O | 99.5% (inactive)
28 | COc1ccc(-c2cc(-c3ccccc3)nc(SCCCCCCC(=O)NO)n2)cc1 | 35.5% (inactive)
29 | Cc1ccc(NC(=S)NNC(=S)Nc2ccc(C)cc2)cc1 | -1.34% (active)
30 | c1cncc(-c2csc(-c3c[nH]c4ccccc34)n2)c1 | 86.9% (inactive)
31 | CN(C)CCOc1cccc(-c2nc3sccn3c2-c2ccnc(S(C)(=O)=O)n2)c1 | 96.8% (inactive)
32 | CC(C)(C)c1ccc(S(=O)(=O)N[C@H]2CC[C@H]3[C@@H]4CCc5cc(OS(=O)(=O)O)ccc5[C@H]4CC[C@]23C)cc1 | 49.9% (inactive)
33 | Nc1nccc(OCCO)n1 | 104% (inactive)
34 | CC(C)c1ccc(C(C)C(=O)N(CC2=C(C(C)c3ccccn3)c3ccccc3C2)C(C)C)cc1 (stereo not drawn) | 44.1% (inactive)
35 | Cc1c2cnccc2c(C)c2c1c1cc(O)ccc1n2C(C)C | 8.19% (active)
36 | CCc1ccc(C2=NN(c3ccc(S(C)(=O)=O)cc3)C(=O)CC2)cc1 | -24.3% (active)
37 | COc1cc2c(cc1NC(=O)C(Cl)Cl)-c1ccc(NC(=O)C(Cl)Cl)cc1C2 | -57.7% (active)
38 | COc1cc(/C=C2\CCCC3=C2NC(N)=NC3c2cc(OC)c(OC)c(OC)c2)cc(OC)c1OC (stereo not drawn) | -17.9% (active)
39 | COc1ccc(-c2nn(-c3cccc(Cl)c3)cc2-c2cc(-c3ccccc3)[nH]c(=O)c2C#N)cc1 | 81.5% (inactive)
40 | CC(C)(C)OC(=O)N1CCc2c(sc3ncnc(N/N=C/c4ccccc4Br)c23)C1 | 77.9% (inactive)
41 | COc1ccc(-c2nn(-c3cccc(Cl)c3)cc2-c2nc(N)[nH]c(=O)c2C#N)cc1 | 2.16% (active)
42 | COc1ccc(-c2cc(-c3ccc(Cl)cc3)nc(SCCCC(=O)NO)n2)cc1 | 18.1% (inactive)
43 | COc1ccc(-c2nn(-c3cccc(Cl)c3)cc2-c2c(C#N)c(=O)n3[nH]c(-c4ccccc4)nc3c2C#N)cc1 | 91.1% (inactive)
44 | Cc1ccc(-n2c(C)nn3c(=O)c4c5c(sc4nc23)CN(C)CC5)cc1 | 102% (inactive)

Row | SMILES | growth
45 | CCn1c(CSc2nc3ccccc3c(=O)n2CCc2ccccc2)n[nH]c1=S | 84.8% (inactive)
46 | COc1cc2cc(Oc3ccc(NC(=O)Nc4ccc(Cl)c(Cl)c4)cc3)c(C)nc2cc1OC | 12.3% (inactive)
47 | CCOC(=O)c1sc2ncnc(Nc3ccc4c(cnn4C(=O)Nc4ccc(C)c(Cl)c4)c3)c2c1C | 100% (inactive)
48 | CN1CCc2c(sc3nc4n(-c5ccc(Cl)cc5)c(=O)[nH]n4c(=O)c23)C1 | 103% (inactive)
49 | COc1cc2c3c(n(C4CCN(C)CC4)c(=O)c2cc1OC)-c1cc2c(cc1C3=O)OCO2 | 84.5% (inactive)
50 | CCOC(=O)CSc1nc(-c2cc(OC)ccc2OC)cc(-c2ccc(OC)cc2)c1C#N | 86.6% (inactive)
51 | CC(C)N(CCOc1ccc(-c2nc3sccn3c2-c2ccnc(S(C)(=O)=O)n2)cc1)C(C)C | 92.6% (inactive)
52 | N#Cc1ccc(C(=O)CSc2nccc(Nc3ccc(C(=O)O)cc3)n2)cc1 | 104% (inactive)
53 | O=C(CNc1nnc(-c2cccnc2SCc2ccccc2)s1)Nc1nc(Cl)cc(Cl)n1 | 114% (inactive)
54 | COc1ccc(N(C)c2ncnc3occ(C)c23)cc1 | 7.12% (active)
55 | COC(=O)C1OC1c1cc([N+](=O)[O-])ccc1OC (stereo not drawn) | 107% (inactive)
56 | N#Cc1c(-c2ccc(Cl)cc2)cc(-c2cc(O)ccc2O)nc1N | 6.77% (active)
57 | CN(C)CCN(Cc1ccccc1)c1ccc2ccccc2n1 | 94.4% (inactive)
58 | COC(=O)c1c[nH]c2cc(OC(C)C)c(OC(C)C)cc2c1=O | 106% (inactive)
59 | C=C/C(C)=C/C[C@]1(C)[C@H](C)[C@@H](OC(=O)CCC)[C@H](O)[C@@]23C(=C[C@H](OC)C[C@@H]12)[C@@H](OC(=O)CCC)O[C@H]3OC(C)=O | -70.3% (active)
60 | O=C(Nc1cc([N+](=O)[O-])c2[nH]c(=O)c3ccccc3c2c1)C(F)(F)F | 102% (inactive)
61 | Nc1nc(Cl)nc2c1ncn2C1O[C@H](CO)[C@@H](O)[C@@H]1F (stereo partly drawn) | 41.5% (inactive)
62 | COc1ccc(-c2nn(-c3cccc(Cl)c3)cc2/C=C2\NC(=S)N(c3ccc(Cl)cc3)C2=O)cc1 | 7.26% (active)
63 | COc1ccc2c(c1)OC(N)=C(C#N)C2c1cc(OC)c(OC)c(OC)c1 (stereo not drawn) | -16.7% (active)
